Assay results taken from PubChem BioAssay (NCI).
Compounds without any hit were thinned out: in the full panel of roughly 83,000, 20% have a hit.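 In brief: 96-well plates, 48 h treatment, single concentration, percent growth endpoint.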 Values without a mark were called inactive. Calls of active or inactive are those of the source. The calls were made as follows: active = growth percent below 10; inactive = the rest.

How the values were obtained:
Assay in all cases: NCI-60 one-dose screen, 48 h (100 = growth as untreated, 0 = no growth, -100 = all killed)
Conditions in all cases: 10 µM unless noted
DU-145 prostate = test system: DU-145 prostate
K-562 leukemia = test system: K-562 leukemia
MALME-3M melanoma = test system: MALME-3M melanoma
MDA-MB-231 breast = test system: MDA-MB-231 breast
RXF 393 renal = test system: RXF 393 renal
SF-268 CNS = test system: SF-268 CNS
SF-295 CNS = test system: SF-295 CNS
SF-539 CNS = test system: SF-539 CNS
UACC-257 melanoma = test system: UACC-257 melanoma
M14 melanoma = test system: M14 melanoma
HCT-15 colon = test system: HCT-15 colon
HT29 colon = test system: HT29 colon
SNB-75 CNS = test system: SNB-75 CNS
SNB-19 CNS = test system: SNB-19 CNS
U251 CNS = test system: U251 CNS
PC-3 prostate = test system: PC-3 prostate
SK-MEL-5 melanoma = test system: SK-MEL-5 melanoma
UACC-62 melanoma = test system: UACC-62 melanoma
LOX IMVI melanoma = test system: LOX IMVI melanoma
SK-MEL-28 melanoma = test system: SK-MEL-28 melanoma

| Compound | growth (DU-145 prostate) | growth (K-562 leukemia) | growth (MALME-3M melanoma) | growth (MDA-MB-231 breast) | growth (RXF 393 renal) | growth (SF-268 CNS) | growth (SF-295 CNS) | growth (SF-539 CNS) | growth (UACC-257 melanoma) | growth (M14 melanoma) | growth (HCT-15 colon) | growth (HT29 colon) | growth (SNB-75 CNS) | growth (SNB-19 CNS) | growth (U251 CNS) | growth (PC-3 prostate) | growth (SK-MEL-5 melanoma) | growth (UACC-62 melanoma) | growth (LOX IMVI melanoma) | growth (SK-MEL-28 melanoma) |
| --- | --- | --- | --- | --- | --- | --- | --- | --- | --- | --- | --- | --- | --- | --- | --- | --- | --- | --- | --- | --- |
| Cc1cc(NCc2cc(Nc3ccnc4cc(Cl)ccc34)ccc2F)nc(N2CCN(c3ccccc3)CC2)n1 | 72.5% | -0.109% (active) | 84.4% | 17.2% | 47.4% | 65.3% | 27.3% | 61.9% | 73.7% | 43.4% | 15.6% | 13.6% | 57.7% | 76.5% | 10.5% | 42.7% | 53.3% | 70.6% | -84.6% (active) | 69.7% |
| CC1(C)CC[C@]2(C(=O)N3CCOCC3)CC[C@]3(C)C(=CC[C@@H]4[C@@]5(C)CC[C@H](OC(=O)c6cccnc6)C(C)(C)[C@@H]5CC[C@]43C)[C@@H]2C1 | 60.9% | 36% | 88.6% | 70.4% | 84.3% | 71.1% | 51.2% | 71.5% | 65.5% | 72.8% | 49.4% | 42.3% | 67.7% | 67.5% | 53.2% | 38.9% | 54.3% | 35.7% | 28% | 66.1% |
| CC1(c2ccccc2)NC(=O)N(NC(=O)CSc2nc(-c3cccs3)nc3ccccc23)C1=O (stereo not given) | 106% | 88.8% | 100% | 90.9% | 78.1% | 97.8% | 99.3% | 95% | 83.5% | 109% | 91.2% | 108% | 96.4% | 92.2% | 94.6% | 90.8% | 85.2% | 69% | 95.9% | 115% |
| N#C/C(=C\c1ccc(-c2ccccc2F)o1)c1nc(-c2ccco2)cs1 | 101% | 82.8% | 96% | 85.8% | 109% | 101% | 98.6% | 98.1% | 99.7% | 94.8% | 62.1% | 95.5% | 60.7% | 95.2% | 101% | 78.4% | 84.7% | 83.9% | 93.7% | 104% |
| CN(C)CCNc1nc2ccccc2c2c1c1c(n2Cc2ccccc2)-c2ccccc2C1=O | -100% (active) | -57.9% (active) | -59% (active) | -79.8% (active) | -65.5% (active) | -81.9% (active) | -77.3% (active) | -91.3% (active) | -85.3% (active) | -81.8% (active) | -88.2% (active) | -100% (active) | -96.1% (active) | -86.3% (active) | -95.9% (active) | -88.6% (active) | -100% (active) | -94.1% (active) | -96.2% (active) | -100% (active) |
| O=c1c2cc(F)ccc2sc2c(NCCCN3CCCC3)nc3ccccc3c12 | 60.1% | -29.7% (active) | 26.5% | 21.1% | 22.7% | 47.6% | 55.1% | 65.3% | 54.2% | -64.2% (active) | 7.59% (active) | 5.1% (active) | 21.5% | 53.6% | 33.2% | 43.8% | 58.8% | -75.9% (active) | -87.1% (active) | -52.8% (active) |
| O=C(CCc1nnc(CN(c2ccccc2)c2ccccc2)o1)c1nc2ccccc2[nH]1 | 104% | 76.3% | 94.3% | 75.3% | 113% | 93.6% | 95.6% | 97.5% | 103% | 102% | 97.4% | 93.4% | 86.9% | 92.7% | 94.9% | 76.3% | 99.4% | 69.4% | 80.3% | 112% |
| O=C(COc1ccc(/C=C2\Oc3ccccc3C2=O)cc1)c1ccc(Cl)cc1 | 119% | 93.7% | 111% | 85.7% | 91.8% | 106% | 309% | 96.7% | 117% | 108% | 106% | 107% | 103% | 94.3% | 104% | 98.2% | 109% | 88.2% | 95.8% | 120% |
| Clc1cc(Cl)cc(Nc2ccc3cc(OCCCN4CCOCC4)ccc3n2)c1 | 40.6% | -27.3% (active) | 66.5% | -5.22% (active) | 5.08% (active) | 46.9% | -59.7% (active) | 9.86% (active) | 49% | 12.6% | 7.18% (active) | -39.5% (active) | 11% | 38.5% | 2.35% (active) | 21.8% | 71% | 12.9% | -77.6% (active) | 27.8% |
| COc1cc(C(=O)c2cc(C)c3[nH]c4ccc(Cl)cc4c3c2C)cc(OC)c1OC | -19.7% (active) | 13.6% | 27.9% | 22.1% | 36.6% | 25.5% | 4.51% (active) | -10.1% (active) | 68% | 17.5% | 7.42% (active) | 18.6% | 22.9% | 35.6% | 20% | 27.3% | -55.8% (active) | 42.6% | 8.56% (active) | 53.6% |
| C[n+]1cccc(CC(=O)NO)c1 | 109% | 94.4% | 104% | 100% | 106% | 104% | 113% | 90.9% | 67.7% | 99.2% | 112% | 99.7% | 92.6% | 102% | 87.6% | 95.5% | 96.4% | 92.9% | 98% | 113% |
| Cc1ccc(S(=O)(=O)N/N=C\c2cc(Cl)ccc2O)cc1 | 92.1% | 82% | 95.3% | 93.8% | 91% | 94.7% | 92.1% | 76.6% | 107% | 96.2% | 81.8% | 103% | 88.5% | 86.2% | 90.4% | 93.6% | 99.6% | 106% | 88.3% | 98.3% |
| C=CCn1c(C)nc2cc(Nc3nc(Cl)nc4ccccc34)ccc21 | 105% | 74.8% | 122% | 89.9% | 87.4% | 89.9% | 84.8% | 97.4% | 102% | 110% | 92.3% | 98.8% | 96.9% | 107% | 95.5% | 82% | 91.4% | 93.1% | 104% | 107% |
| COc1ccc(-c2nc(SCCC(C)C)nc(N/N=C\c3ccccc3O)c2C#N)cc1 | 95.7% | 91.6% | 89.6% | 85.1% | 76.1% | 78% | 94.2% | 90.9% | 89.8% | 98.3% | 86.6% | 103% | 74.8% | 72.4% | 60.5% | 92.3% | 94.2% | 90% | 84.6% | 99.1% |
| COC(=O)/C=C1\S/C(=N\NS(=O)(=O)c2ccc(C)cc2)N(c2ccccc2)C1=O | 105% | 84.5% | 110% | 109% | 111% | 98% | 105% | 100% | 99.5% | 107% | 98.7% | 117% | 83.8% | 97% | 102% | 96.4% | 100% | 95.2% | 98.7% | 104% |
